Results reported in PubChem BioAssay (NCATS).
Inconclusive results are not listed. A call without a number means that no potency is given here. Active and inactive are the calls of the source. Calls follow the shape of the dose curve; as a rule, active = well fitted cell-killing curve with a large enough effect; inconclusive = small, poorly fitted or top-dose-only effect; inactive = no such curve, though single readings can be large or run the other way.

Assay: qHTS of pediatric cancer cell lines to identify multiple opportunities for drug repurposing: Primary screen for SJ-GBM2 cells (AID 1347091); also: potency is read from the fitted curve at half-maximal effect
Details: SJ-GBM2 viability, CellTiter-Glo luminescence, 48 h; series mostly up to 46 µM; activity change, negative = cytotoxic: at the top concentration
Outline: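 Eight- or eleven-point concentration series, 48 h treatment at 37 degrees C in growth media; readout CellTiter-Glo luminescence. Potency and efficacy were taken from the concentration-response curves.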

| SMILES | Potency | activity change, negative = cytotoxic |
| --- | --- | --- |
| NC(=O)c1cnccn1 | inactive |  |
| CCOC(=O)C1=C[C@]2(CC)CCCN3CCc4c(n1c1ccccc41)[C@@H]32 |  | -27% (inactive) |
| CCC(C)N(C)C(=O)c1cc2ccccc2c(-c2ccccc2Cl)n1 (configuration not stated) |  | 3.26% (inactive) |
| OC(CCN1CCCCC1)(c1ccccc1)C1CC2C=CC1C2 (configuration not stated) | inactive |  |
| Cc1ccccc1C(OCCN(C)C)c1ccccc1 (configuration not stated) | inactive |  |
| Cc1[nH]c(=O)c(C#N)cc1-c1ccc2nccn2c1 | inactive |  |
| Nc1ccc(S(=O)(=O)Nc2ccnn2-c2ccccc2)cc1 | inactive |  |
| Nc1nc2c(ncn2COCCO)c(=O)[nH]1 |  | -3.51% (inactive) |
| CC(=O)Oc1ccccc1C(=O)O | inactive |  |
| c1ccc([C@H]2CN3CCSC3=N2)cc1 | inactive |  |
| O=C1CCC(N2C(=O)c3ccccc3C2=O)C(=O)N1 (configuration not stated) | inactive |  |
| Nc1nc2ccc(OC(F)(F)F)cc2s1 | 21.1 µM (active) |  |
| CC(C[N+](C)(C)C)OC(N)=O (configuration not stated) | inactive |  |
| CCOC(=O)N1CCC(=C2c3ccc(Cl)cc3CCc3cccnc32)CC1 | 23.5 µM (active) |  |
| Cc1cnc(NC(=O)C2=C(O)c3ccccc3S(=O)(=O)N2C)s1 | inactive |  |
| C1COC(NC(C2CC2)C2CC2)=N1 | inactive |  |
| Clc1cccc(Cl)c1NC1=NCCN1 | inactive |  |
| O=C1CCc2cc(OCCCCc3nnnn3C3CCCCC3)ccc2N1 | inactive |  |
| O=c1[nH]cnc2[nH]ncc12 |  | -20.6% (inactive) |
| CNC[C@H](O)c1cccc(O)c1 | inactive |  |
| NCCCC(N)(C(=O)O)C(F)F (configuration not stated) |  | 8.05% (inactive) |
| CCCC(CCC)C(=O)O | inactive |  |
| CC(C)(C)NCC(O)c1ccc(O)c(CO)c1 (configuration not stated) | inactive |  |

Assay: qHTS of pediatric cancer cell lines to identify multiple opportunities for drug repurposing: Primary screen for A673 cells (AID 1347092); also: nearly all actives have a fitted effect of over 45% in size
Details: A673 Ewing sarcoma viability, CellTiter-Glo ATP luminescence, 48 h; series mostly up to 46 µM; activity change, negative = cytotoxic: at the top concentration
Outline: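 48 h compound exposure, A673, 500-1,000 cells/well, 37 degrees C/5% CO2. MIPE: 11-point, 0.78 nM-46 µM; NPC: 8-point, 0.59 nM-46 µM (final). Readout CellTiter-Glo luminescence after 15 min RT.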

| SMILES | Potency | activity change, negative = cytotoxic |
| --- | --- | --- |
| CCn1cc(C(=O)O)c(=O)c2cc(F)c(N3CCNC(C)C3)c(F)c21 (configuration not stated) | inactive |  |
| NS(=O)(=O)c1cc2c(cc1Cl)NC=NS2(=O)=O | inactive |  |
| O=C(O)COCCN1CCN(C(c2ccccc2)c2ccc(Cl)cc2)CC1 (configuration not stated) | inactive |  |
| CCC(C)N(C)C(=O)c1cc2ccccc2c(-c2ccccc2Cl)n1 (configuration not stated) |  | -4.47% (inactive) |
| OC(CCN1CCCCC1)(c1ccccc1)C1CC2C=CC1C2 (configuration not stated) | inactive |  |
| Cc1ccccc1C(OCCN(C)C)c1ccccc1 (configuration not stated) | inactive |  |
| O=NN(CCCl)C(=O)NCCCl | inactive |  |
| Cc1[nH]c(=O)c(C#N)cc1-c1ccc2nccn2c1 |  | 5% (inactive) |
| CC(C)NCC(O)COc1ccc(COCCOC(C)C)cc1 (configuration not stated) | inactive |  |
| Nc1ccc(S(=O)(=O)Nc2ccnn2-c2ccccc2)cc1 | inactive |  |
| Nc1nc2c(ncn2COCCO)c(=O)[nH]1 | inactive |  |
| O=C1CCC(N2C(=O)c3ccccc3C2=O)C(=O)N1 (configuration not stated) | inactive |  |
| CC(C[N+](C)(C)C)OC(N)=O (configuration not stated) | inactive |  |
| Cc1cnc(NC(=O)C2=C(O)c3ccccc3S(=O)(=O)N2C)s1 | inactive |  |
| Oc1ccc(C2CNCCc3c2cc(O)c(O)c3Cl)cc1 (configuration not stated) | inactive |  |
| C1COC(NC(C2CC2)C2CC2)=N1 |  | 2.01% (inactive) |
| Clc1cccc(Cl)c1NC1=NCCN1 | inactive |  |
| O=C1CCc2cc(OCCCCc3nnnn3C3CCCCC3)ccc2N1 | inactive |  |
| O=c1n(CCCN2CCN(c3cccc(Cl)c3)CC2)nc2ccccn12 | inactive |  |
| CNC[C@H](O)c1cccc(O)c1 | inactive |  |
| CCCC(CCC)C(=O)O |  | -0.255% (inactive) |
| Cc1cn[nH]c1 |  | 4.63% (inactive) |
| CC(C)(C)NCC(O)c1ccc(O)c(CO)c1 (configuration not stated) | inactive |  |

Assay: qHTS of pediatric cancer cell lines to identify multiple opportunities for drug repurposing: Primary screen for SK-N-MC cells (AID 1347093); also: potency is read from the fitted curve at half-maximal effect
Details: SK-N-MC viability, CellTiter-Glo luminescence, 48 h; series mostly up to 46 µM; activity change, negative = cytotoxic: at the top concentration
Outline: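 Metabolically active cells were quantified by ATP-dependent luminescence (CellTiter-Glo, 15 min at room temperature) following 48 h treatment. Cells had been plated at 500-1,000 per well and settled for 5 h beforehand.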

| SMILES | activity change, negative = cytotoxic | Potency |
| --- | --- | --- |
| NC(=O)c1cnccn1 | -6.45% (inactive) |  |
| CCn1cc(C(=O)O)c(=O)c2cc(F)c(N3CCNC(C)C3)c(F)c21 (configuration not stated) |  | inactive |
| NS(=O)(=O)c1cc2c(cc1Cl)NC=NS2(=O)=O |  | inactive |
| O=C(O)COCCN1CCN(C(c2ccccc2)c2ccc(Cl)cc2)CC1 (configuration not stated) | -12.1% (inactive) |  |
| CCOC(=O)C1=C[C@]2(CC)CCCN3CCc4c(n1c1ccccc41)[C@@H]32 |  | 13.2 µM (active) |
| CCC(C)N(C)C(=O)c1cc2ccccc2c(-c2ccccc2Cl)n1 (configuration not stated) | -27% (inactive) |  |
| OC(CCN1CCCCC1)(c1ccccc1)C1CC2C=CC1C2 (configuration not stated) |  | inactive |
| Cc1ccccc1C(OCCN(C)C)c1ccccc1 (configuration not stated) |  | inactive |
| O=NN(CCCl)C(=O)NCCCl |  | inactive |
| Cc1[nH]c(=O)c(C#N)cc1-c1ccc2nccn2c1 | -5.66% (inactive) |  |
| CC(C)NCC(O)COc1ccc(COCCOC(C)C)cc1 (configuration not stated) |  | inactive |
| Nc1ccc(S(=O)(=O)Nc2ccnn2-c2ccccc2)cc1 |  | inactive |
| CC(C)(Sc1ccc(CCN(CCCCC2CCCCC2)C(=O)NC2CCCCC2)cc1)C(=O)O |  | 23.5 µM (active) |
| CC(=O)Oc1ccccc1C(=O)O | -29.8% (inactive) |  |
| c1ccc([C@H]2CN3CCSC3=N2)cc1 |  | inactive |
| O=C1CCC(N2C(=O)c3ccccc3C2=O)C(=O)N1 (configuration not stated) |  | inactive |
| CC(C[N+](C)(C)C)OC(N)=O (configuration not stated) |  | inactive |
| Cc1cnc(NC(=O)C2=C(O)c3ccccc3S(=O)(=O)N2C)s1 | 24.3% (inactive) |  |
| Oc1ccc(C2CNCCc3c2cc(O)c(O)c3Cl)cc1 (configuration not stated) |  | inactive |
| Clc1cccc(Cl)c1NC1=NCCN1 |  | inactive |
| CC(C)C[C@H](NC(=O)[C@@H](O)[C@H](N)Cc1ccccc1)C(=O)O |  | 29.6 µM (active) |
| N[C@@H]1CONC1=O |  | inactive |
| O=c1n(CCCN2CCN(c3cccc(Cl)c3)CC2)nc2ccccn12 |  | inactive |
| CNC[C@H](O)c1cccc(O)c1 |  | inactive |
| Cc1cn[nH]c1 | -8.31% (inactive) |  |
| CC(C)(C)NCC(O)c1ccc(O)c(CO)c1 (configuration not stated) | -7.49% (inactive) |  |
